Structures are written as SMILES. Out of some 320,000 compounds screened, about 2,100 (0.66%) were called active. Another 53% or so got no clear call; they are omitted. The sample holds actives, similar compounds and a random draw of the others, so the mix is not that of the screen. Calls come from the whole dose curve; as a rule, active = well fitted inhibition curve with a large enough effect in the signal ratio, with a control signal flat (not every such curve was filed as active); inconclusive = small, poorly fitted or top-dose-only effect, or effect the other way, or a change in a side signal; inactive = flat fitted curve, though single readings scatter; the % refers to the signal ratio.
Potency is the fitted concentration of half-maximal effect.

This experiment can be described thus: qHTS Assay for Lipid Storage Modulators in Drosophila S3 Cells.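 For cell number change: cells counted by Cell Tracker Red CMTPX staining in the red channel.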 For lipid storage change, negative = inhibition: % is set by controls: 0 for no effect and ±100 for the full control effect. Conditions: BODIPY lipid droplet fluorescence, 18-24 h, cells fed with added oleic acid; cell number change: measured here: cell count max response; series mostly up to 46.1 µM; lipid storage change, negative = inhibition: at the top concentration. In a few lines: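 Drosophila S3 cells got compounds at several concentrations plus oleic acid (400 uM solution). Laser-scanning cytometry with 488 nm excitation read lipid droplets at 500-530 nm and cells at 575-640 nm. Percent activity was relative to 20 uM Triacsin C.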
On to `O=C(NP(=O)(N1CCCC1)N1CCCC1)C1=C(N2CCOCC2)/C(=C/c2cccc([N+](=O)[O-])c2)CC1`, for which the “lipid storage change, negative = inhibition” value was 19.1% (inactive).

Turning to `CCN1CCN(C(C)C(=O)Nc2c(C)n(C)n(-c3ccccc3)c2=O)CC1` (configuration not stated), the outcome was inactive and the cell number change was determined as -2.1%. For the compound `C=CCn1c(C)c(C(C)=O)c(N2CCN(c3ccccc3)CC2)nc1=S`, the “lipid storage change, negative = inhibition” value is 4.46% (inactive) and the cell number change worked out at -14.3%.

Consider `CCn1nc(C)c(CN2CCCC(CO)(Cc3ccccc3)C2)c1C` (configuration not stated), for which the “lipid storage change, negative = inhibition” value was -2.88% (inactive) and the cell number change turned out to be 6.82%. As to `O=C(CCN1CCCCC1)Nc1ccccc1`, the “lipid storage change, negative = inhibition” value is -20.5% (inactive) and the cell number change stood at -23.3%.

Turning to `Cc1cc(C(=O)Nc2ccc3c(c2)OCCO3)ccc1[N+](=O)[O-]`, the “lipid storage change, negative = inhibition” value is -9.88% (inactive) and the cell number change came out at 0.293%. On to `Cn1cc(S(=O)(=O)N2CCOCC2)cc1C(=O)Nc1cccc(Cl)c1`, for which the Potency was 7.31 µM (active) and the cell number change is -6.63%. Take `COc1ccc(CN2C(=O)c3cccnc3C2=O)cc1S(=O)(=O)N(C)c1ccc(C)cc1`: the outcome was inactive and the cell number change came out at 8.02%.

`Cc1ccc(OCC(O)CN2CCN(c3ccccc3)CC2)cc1` (configuration not stated): the “lipid storage change, negative = inhibition” value is 15.5% (inactive) and the cell number change came to -26.7%. Consider `CCOC(=O)[C@@H]1[C@H]2COc3ccccc3[C@H]2N2C(=O)N(c3ccc(Cl)cc3)C(=O)[C@]12C`, for which the “lipid storage change, negative = inhibition” value was 17.4% (inactive) and the cell number change was 10.8%. As for `CCOC(=O)N1CCN(C(=O)c2ccc3c(=O)n(CCOC)c(=O)[nH]c3c2)CC1`, the compound was called inactive and the cell number change was found to be 1.58%.

As to `Cc1ccc(S(=O)(=O)Nc2ccc3nc(N)sc3c2)cc1`, the “lipid storage change, negative = inhibition” value was 16.5% (inactive) and the cell number change turned out to be -27.3%. As to `CCNc1oc(/C=C/c2ccc(OCC)cc2)nc1C#N`, the “lipid storage change, negative = inhibition” value was -17.7% (inactive) and the cell number change is -11.4%. In the case of `Cc1ccn(CC(=O)N2CCCC(N3CCN(c4cccc(Cl)c4)CC3)C2)n1` (configuration not stated), the compound was called inactive and the cell number change was 14.6%. With `CCC(=O)Oc1ccc2oc(=O)cc(C)c2c1`, the “lipid storage change, negative = inhibition” value was 12.6% (inactive) and the cell number change was -1.41%. The corresponding values for `Cn1c(SCc2cc(=O)[nH]c(C(C)(C)C)n2)nnc1C(F)(F)F` are 10.1% (inactive) and -1.02%. With `CC(=O)COc1ccc2c(-c3ccccc3)cc(=O)oc2c1C`, the “lipid storage change, negative = inhibition” value is 10.7% (inactive) and the cell number change amounted to -1.68%. With `CC(NC(=O)c1cccc(N(C)C)c1)c1ccc(-n2ccnc2)cc1` (configuration not stated), the “lipid storage change, negative = inhibition” value was -3.06% (inactive). `CC1=C(C(=O)OC(C)(C)C)C(c2cccs2)NC(=O)N1` (configuration not stated): the “lipid storage change, negative = inhibition” value was 5.94% (inactive) and the cell number change is 16.7%. Turning to `Cc1cc(C)nc(NC(=O)c2c(Cl)cccc2Cl)n1`, the “lipid storage change, negative = inhibition” value is -9.48% (inactive) and the cell number change stood at 0.843%. `Cc1ccc(C(=O)C2=C(O)C(=O)N(Cc3cccnc3)C2c2ccc(Br)cc2)o1` (configuration not stated): the “lipid storage change, negative = inhibition” value is 22% (inactive) and the cell number change was determined as 4.99%. `COC(=O)c1sc(NC(=O)C2c3ccccc3Oc3ccccc32)c(C(=O)OC)c1C`: the compound was classed as inactive and the cell number change was 5.22%. Take `CCOCCCNCc1c(Cl)cccc1Cl`: the “lipid storage change, negative = inhibition” value is 1.39% (inactive) and the cell number change was 5.68%. In the case of `CCOC(=O)c1c2c3c(cccc3n(C)c1=O)C(=O)c1ccccc1-2`, the Potency was 13 µM (active) and the cell number change is -24.8%. The matching figures for `CCNc1nc(NCC)n2c(SCC(=O)O)nnc2n1`: 29.1 µM (active) and -12%. As for `CCOc1ccccc1CNCc1ccc(C(=O)O)cc1`, the “lipid storage change, negative = inhibition” value is 16% (inactive) and the cell number change stood at 10.5%. Consider `Cc1ccc(S(=O)(=O)N(C)C)cc1NC(=O)COC(=O)c1sc2cc(Cl)ccc2c1Cl`, for which the Potency was 1.46 µM (active) and the cell number change is -27.1%. Take `COc1ccccc1N(/N=C1\Sc2ccccc2C1=O)C(C)=O`: the Potency is 16.4 µM (active) and the cell number change was 3.61%. Turning to `CCOC(=O)N1CCC(NCCNC(=O)c2ccco2)CC1`, the “lipid storage change, negative = inhibition” value was -7.46% (inactive) and the cell number change was -0.499%. On to `O=C(Nc1ccc(C(F)(F)F)cc1)c1cccc(-n2cnnn2)c1`, for which the “lipid storage change, negative = inhibition” value is 19% (inactive) and the cell number change is 8.84%. On to `Cc1cc(NC(=O)CSc2ccc(F)cc2)no1`, for which the “lipid storage change, negative = inhibition” value was -13.1% (inactive). On to `CC(C)N1CCc2c(sc(NC(=O)c3ccc(S(=O)(=O)N4CCOCC4)cc3)c2C(N)=O)C1`, for which the “lipid storage change, negative = inhibition” value was -5.59% (inactive) and the cell number change worked out at 0.268%. Turning to `Cc1cc(NC(=O)CCC(=O)N(CC(=O)NCC2CCCO2)c2ccc(C)c(C)c2)no1` (configuration not stated), the Potency was 1.03 µM (active) and the cell number change is -10%.

On to `COc1ccc(CCC(=O)OCC(=O)Nc2sccc2C(N)=O)cc1`, for which the Potency was 6.51 µM (active) and the cell number change is -27.9%. `Fc1ccc(N/N=C(/c2ccccc2)c2ccccn2)cc1`: the “lipid storage change, negative = inhibition” value is 8.3% (inactive) and the cell number change was determined as 9.54%.

Regarding `C/C=N/NC(=O)c1cc(Br)ccc1O`, the “lipid storage change, negative = inhibition” value is 9.52% (inactive) and the cell number change is 5.04%. `Oc1[nH]c2ccccc2c1N=Nc1ncnc2c1oc1ccccc12`: the compound was classed as inactive and the cell number change was found to be 8.73%. Take `COc1ccccc1OCC(=O)Nc1ccc(NC(=O)COc2ccccc2OC)cc1`: the “lipid storage change, negative = inhibition” value is -14.2% (inactive) and the cell number change worked out at -9.29%.

In the case of `Cc1cc(C)n2nc(Sc3ncccc3[N+](=O)[O-])nc2n1`, the result was inactive and the cell number change is -8.83%.

On to `Cc1ccc(CS(=O)Cc2ccc(C(=O)N3CCN(c4ccccn4)CC3)o2)cc1` (configuration not stated), for which the Potency is 7.31 µM (active).

In the case of `Nc1nc(-c2ccccc2)c(-c2ccc([N+](=O)[O-])cc2)s1`, the “lipid storage change, negative = inhibition” value was 20.9% (inactive) and the cell number change was 0.729%.

Regarding `COc1ccccc1-[n+]1c(C)cc(/C=C2\Sc3ccccc3N2C)cc1C`, the Potency was 0.082 µM (active) and the cell number change was -16.5%. Consider `CN(C)CCCN(Cc1cc2cc3c(cc2[nH]c1=O)OCCO3)C(=O)NC1CCCCC1`, for which the “lipid storage change, negative = inhibition” value is -6.26% (inactive) and the cell number change worked out at 0.0235%.

As to `CC(Oc1cc2oc(=O)c3c(c2cc1Cl)CCC3)C(=O)NCCCN1CCOCC1` (configuration not stated), the compound was called inactive and the cell number change was 14.5%. For the compound `CCOc1cc(C(=O)N=c2sccn2C)ccc1OC(F)F`, the Potency was 11.6 µM (active) and the cell number change came out at -22.3%. As to `Cc1[nH]c2ccccc2c1/C=C(\C#N)C(=O)NC1CC1`, the compound was called inactive.

The values above are taken from PubChem BioAssay AID2685 (National Center for Advancing Translational Sciences (NCATS), 2010).
